GLP1R cytotox: cytotoxic in the GLP-1 receptor inverse agonist counter-screen. HEK293 cAMP-luciferase reporter cells, luminescence, 24 h. Potency, µM (series often up to 38.3 µM), most hits filed as inhibitors. actives 0.13% (n = 410,000);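 further: loss of luciferase light is scored as toxicity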
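1536-well qHTS counterscreen of the MLSMR; 200 cells/uL, 12 h pre-incubation, 23 nL cpd, 24 h at 37 deg C 5% CO2, luciferase detection reagent, 12 min RT, luminescence. Inhibition = undesired.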
a7 integrin act: activators of alpha7 integrin expression for muscular dystrophy; actives 0.064% (n = 350,000); Potency, µM (highest dose often 38.3 µM), hits mostly activators; alpha7betagal myoblasts, beta-gal FDG fluorescence, 48 h; further: nearly all actives have a fitted effect of over 60% in size
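Alpha7betagal+/- myoblasts (passage 13) were plated 16-24 hr, then exposed to compounds (1:260 dilution of DMSO stock) for 48 hours at 37C. After MPER lysis, β-galactosidase reporter activity was read as FDG fluorescence (ex 480/em 540) after 30 minutes.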
GLP1R ag: activates the human GLP-1 receptor | actives 0.007% (n = 380,000) | AID 624172 | HEK293 GLP-1R CRE-luciferase, luminescence, 4-6 h; cells express a hypersensitive GLP-1R form | Potency, µM (doses to about 45.6 µM), usual class: activators
Target sequence (P43220 whole entry, looked up): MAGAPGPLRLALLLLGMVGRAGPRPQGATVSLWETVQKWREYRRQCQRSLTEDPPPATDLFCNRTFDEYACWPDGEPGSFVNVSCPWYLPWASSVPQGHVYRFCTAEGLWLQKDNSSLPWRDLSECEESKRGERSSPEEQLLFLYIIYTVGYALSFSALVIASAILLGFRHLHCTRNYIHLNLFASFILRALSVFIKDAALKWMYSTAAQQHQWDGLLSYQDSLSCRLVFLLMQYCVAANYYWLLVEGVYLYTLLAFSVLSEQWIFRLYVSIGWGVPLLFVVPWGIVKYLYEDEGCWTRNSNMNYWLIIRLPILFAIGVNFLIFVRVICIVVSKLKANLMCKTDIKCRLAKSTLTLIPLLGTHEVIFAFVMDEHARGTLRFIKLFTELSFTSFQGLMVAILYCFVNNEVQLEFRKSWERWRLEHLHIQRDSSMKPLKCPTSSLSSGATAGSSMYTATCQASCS
GLP-1R inv ag: inverse agonists of human GLP-1 receptor. P43220. HEK293 GLP-1R CRE-luciferase, luminescence, 24 h; GLP-1R form is constitutively active. actives 1.6% (n = 410,000). Potency, µM (doses to about 38.3 µM), actives largely listed as inhibitors; further: nearly all actives have a fitted effect of over 55% in size
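Readout was luciferase luminescence, measured 12 min after detection reagent at room temperature. Beforehand, GLP-1R reporter HEK293 cells had sat 12 h, then received compounds for 24 hr at 37 deg C.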
BRCA1 expr act: activators of BRCA1 expression; MCF7-BRCA1-FFLuc reporter, luminescence, 48 h; response scale: scaled: vehicle 0%, 10 µM genistein 100%; Potency, µM (top dose mostly 46.1 µM), actives largely listed as activators; actives 1.1% (n = 380,000); further: nearly all actives have a fitted effect of over 80% in size
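Using MCF7 cells harboring a BRCA1 firefly luciferase reporter, plated 2 h before compound pinning, the screen measured luminescence after 48 h incubation. Responses were normalized to DMSO and 10 microM genistein, then fitted for concentration-effect.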
Numbers stand for hits; 0 = inactive; ? = inconclusive; - = no result shown; [ ] = dose if it differs, or a comment. This is a sample that favours compounds with a hit; in the whole collection about 2.7% have one here. The call rests on the fitted dose curve; in most records, active means well fitted curve in the direction sought with a large enough effect; inconclusive means small, poorly fitted or top-dose-only effect, or another doubt; inactive means no such curve, though single readings can be large; an effect the other way counts as inactive or inconclusive.

SMILES | GLP1R cytotox | a7 integrin act | GLP1R ag | GLP-1R inv ag | BRCA1 expr act
COc1ccc(NC(=O)Nc2cccc(-c3cn4cccnc4n3)c2)cc1 | 0 | - | 0 | 0 | 0
Cc1cccc(NC(=S)NCCc2ccccc2)n1 | 3.98µM | 0 | 0 | ? | 0
COc1ccc(OCC(O)Cn2cnc(-c3ccc(Br)cc3)c2)cc1 (stereo not given) | 0 | 0 | 0 | ? | 0
OCCN1CCN(CC(O)COC(c2ccc(F)cc2)c2ccc(F)cc2)CC1 (stereo not given) | 0 | 0 | 0 | 3.55µM | 0
COc1ccc(N2CC(NC(=O)/C=C\c3ccccc3)CC2=O)cc1 (stereo not given) | 0 | - | - | 0 | -
Cc1ccc(S(=O)(=O)N2CCCC(C(=O)NCCc3ccc4c(c3)OCO4)C2)cc1 (stereo not given) | 0 | 0 | 0 | 12.6µM | 0
Cc1ccc(S(=O)(=O)NCC(=O)NCC(=O)N(C)Cc2ccc(Br)s2)cc1C | 0 | 0 | 0 | ? | 0
COc1ccc(C)cc1NC(=O)C1CCN(S(C)(=O)=O)CC1 | 0 | 0 | 0 | 0 | 0
CC1CCc2nc(N)c(C#N)c(-c3cccnc3)c2C1 (stereo not given) | 0 | 0 | 0 | 0.89µM | 0
COc1cc2[nH]c(=O)n(CCCC(=O)N3CC=C(c4ccccc4)CC3)c(=O)c2cc1OC | 0 | 0 | 0 | 0 | 0
OC(c1ccc2ccccc2c1)c1ncc(-c2ccc(C(F)(F)F)cc2)[nH]1 (stereo not given) | 0 | - | 0 | 10µM | 0
COc1cccc(NC(=O)c2sc3nc4n(c(=O)c3c2C)CCC4)c1 | 0 | 0 | 0 | 0 | 10µM
CC(=O)c1ccc(S(=O)(=O)Nc2ccc(-c3cn4c(C)csc4n3)cc2)cc1 | 0 | - | 0 | 0 | 0
CCOc1ccc(-n2nc(CO)c(C(=O)NCc3ccc(Cl)cc3)n2)cc1 | 0 | - | - | 0 | -
CCOc1ccccc1-c1nc(C(N)=O)c2c(n1)n(-c1ccc3c(c1)OCO3)c(=O)n2C | 0 | - | 0 | 0 | 0
O=C(CCOc1ccccc1)Nc1ccc(Br)cc1 | 0 | 0 | 0 | ? | 7.9µM
C=CCSc1nnc(-c2ccc([N+](=O)[O-])cc2)o1 | 0 | 0 | 0 | 0 | 10µM
O=C(O)Cn1nnc2ccccc21 | 0 | 0 | 0 | 0 | 0
Cc1ccccc1NC(=S)NCCc1ccccc1 | 0 | 0 | 0 | 0 | 0
CCOC(=O)c1cc(-c2ccccc2)n(-c2cccc(C(=O)Nc3ccc(OCC)cc3)c2)c1C | 0 | - | - | 5µM | -
O=C(CCSc1ccccc1)Nc1ccc(OCc2ccccc2)cc1 | 0 | 0 | 0 | 0 | 11µM
C/C(=N/NC(=O)c1ccc(C(C)(C)C)cc1)c1ccccn1 | ? | 0 | ? | 2.5µM | 0
Cc1cccc(N(C)C(=O)CSc2nc3ncccc3o2)c1 | 0 | - | - | 0 | -
CC1CCCN(C(=O)CSc2nc3ccccc3o2)C1 (stereo not given) | ? | 0 | 0 | 0 | 8.9µM
Cc1cc(/C=C2/C(=N)N3C(=NC2=O)SN=C3S(C)(=O)=O)c(C)n1-c1ccc(F)cc1 | 0 | ? | 0 | 0 | 7.94µM
SMILES | GLP1R cytotox | a7 integrin act | GLP1R ag | GLP-1R inv ag | BRCA1 expr act
CCOc1ccc(N=C(/C(C(=O)C(=O)N2CCOCC2)=C(\O)c2ccccc2)c2ccccc2)cc1 | 0 | 0 | 0 | 0 | 7.9µM
Nc1nonc1-n1nnc(C(=O)N/N=C/C=C/c2ccccc2)c1CSC1=NCCS1 | ? | 0 | 0 | 7.9µM | 0
Cc1ccc(S(=O)(=O)N(Cc2ccccc2)c2ccccc2C(=O)N2CCCCC2)cc1 | ? | 0 | 0 | 8.91µM | 0
COc1cccc(-c2ncc3ccccc3c2COC(=O)c2ccc(C(C)(C)C)cc2)c1 | 0 | 0 | 0 | ? | 0
S=C(c1ccc(-c2cccc(Cl)c2)o1)N1CCOCC1 | 0 | 0 | 0 | 0 | 3.5µM
CN(C(=O)/C=C/c1ccc2c(c1)OCO2)c1ccccc1 | 0[7.66 µM] | 0 | 0 | 0[7.66 µM] | 3.2µM
COc1cc2c(cc1OC)C(c1cc(-c3cc(Cl)ccc3Cl)oc1C)=NCC2 | - | - | - | - | 0
CCC(=O)C1=C(c2ccc(F)cc2)N(C(=O)CC)n2cnnc2S1 | 0 | - | - | 0 | -
CCn1c(SCC(=O)Nc2ccc(C)cc2Br)nnc1-c1nonc1NC(C)=O | 0 | - | - | 0 | -
O=C(c1cccn1-c1nnc(N2CCCCC2)s1)N1CCN(c2ccccc2)CC1 | 0 | - | - | 0 | -
CCCCOc1ccc(/C(N)=N/O)cc1 | 0 | 0 | 0 | 0 | 11µM
COc1ccc(NC(=O)CSc2nnc(-c3ccccc3Cl)n2Cc2ccco2)c(OC)c1 | 0 | 0 | 0 | 7.1µM | 0
CC(C)CCOCc1nc2sc3c(c2c(=O)[nH]1)CCC(C)C3 (stereo not given) | 0 | 0 | 0 | 0 | 13µM
Cc1nc(-c2cccc(NC(=O)c3ccco3)c2)cs1 | 0 | 0 | 0 | 0 | 0
Cn1c(SCc2ccccc2)nnc1-c1cccs1 | 0 | 0 | 0 | 0 | ?
CN(C)c1ccc(C(CNS(=O)(=O)c2ccc(Cl)cc2)N2CCCC2)cc1 (stereo not given) | 0 | - | - | 0 | -
Cc1ccc(-c2nnc(SCC(=O)N3CC(C)CC(C)C3)o2)cc1C (stereo not given) | 0 | 0 | 0 | ? | 0
CCNC(=S)N1N=C2c3ccccc3CCC2C1c1ccc(F)cc1 (stereo not given) | ? | 0 | 0 | 3.5µM | 0
CC(C)NCC(O)(c1ccc(Cl)cc1)c1ccc(Cl)cc1 | 0 | 0 | 0 | 13µM | 0
C=CCc1cc(C=O)cc(OC)c1OCc1ccc(Cl)cc1 | 0 | 0 | 0 | 10µM | 0
C#CC(=O)N(c1cc(OC)ccc1OC)C(C(=O)NC1CCCC1)c1cccs1 (stereo not given) | 5µM | ? | 0 | 7.9µM | 0
Cc1ccc(N/N=C(\C#N)C(N)=S)cc1C | ? | 0 | 0 | 0.28µM | 0
Cc1nc(N2CCCC2)ncc1C(=O)Nc1ccccc1 | 0 | - | - | 0 | -
CCOC(=O)[C@]12CCCC=C1N(Cc1ccc(Cl)cc1Cl)C(=O)[C@H](CC(=O)N1CCC(c3ccccc3)CC1)C2 | 0 | - | 0 | 0 | 0
CCn1cnc2cc(NC(=O)c3ccc(C)cc3)ccc21 | 0 | 0 | 0 | 0 | 4.5µM
Cc1ccc(NC(=O)CN2CCC(Cc3ccccc3)CC2)cc1S(=O)(=O)N(C)C | 0 | 0 | 0 | 8.91µM | 0
COc1ccccc1CNc1ccc(-c2nc(C(C)C)no2)cc1[N+](=O)[O-] | 0 | - | - | ? | 0
CCC(COC)NCc1cn(-c2ccc(OC)cc2)nc1-c1cccc(F)c1 (stereo not given) | ? | 0 | 0 | 4.5µM | 0
O=C(O)c1ccc(-c2ccccn2)s1 | 0 | 0 | 0 | 0 | 10µM
O=C(N/N=C/c1ccc[nH]1)c1ccccc1OCc1ccc(F)cc1 | 0 | 0 | 0 | 0 | 0
